Results: PubChem BioAssay (NCATS)
Inconclusive results are not listed. Calls of active or inactive are those of the source. Calls follow the shape of the dose curve; as a rule, active = well fitted curve in the direction sought with a large enough effect; inconclusive = small, poorly fitted or top-dose-only effect, or another doubt; inactive = no such curve, though single readings can be large; an effect the other way counts as inactive or inconclusive.

Assays:
NIH3T3 = assay: qHTS assay to identify novel small-molecules to repurpose for Merkel cell carcinoma treatment (AID 1296009); conditions: MCC and control cell lines, CellTiter-Glo viability, 72 h; series mostly up to 44.8 µM; also: nearly all actives have a fitted effect of over 60% in size
In short: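 CellTiter-Glo luminescence after 72 hr compound exposure at 37 degree celsius gave cell viability. Libraries NPC and MIPE were run as 8- and 11-point dose responses; RLUs normalized to DMSO (negative) and no-cell (cytotoxicity) controls.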

C33A = assay: Primary qHTS to identify gynecologic anti-cancer compounds using libraries of approved drugs and bioactive compounds (AID 1345084); conditions: Gynecologic cancer cell panel viability, ATPlite luminescence, 48 h; series mostly up to 57.5 µM; also: nearly all actives have a fitted effect of over 55% in size
In short: (§1)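 Cells, 1,000 per well, were allowed to settle for 16 h at 37 C before compound addition. Five concentrations were tested for 48 h, and viability was read by ATPlite luminescence after 15 min at room temperature.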

CAOV3 = assay: as above; conditions: Gynecologic cancer cell panel viability, ATPlite luminescence, 48 h; series mostly up to 57.5 µM
In short: as §1

CASKI = assay: as above; conditions: Gynecologic cancer cell panel viability, ATPlite luminescence, 48 h; series mostly up to 57.5 µM
In short: as §1

Es-2 = assay: as above; conditions: Gynecologic cancer cell panel viability, ATPlite luminescence, 48 h; series mostly up to 57.5 µM
In short: as §1

HeLa = assay: as above; conditions: Gynecologic cancer cell panel viability, ATPlite luminescence, 48 h; series mostly up to 57.5 µM
In short: as §1

Hek293T = assay: as above; conditions: Gynecologic cancer cell panel viability, ATPlite luminescence, 48 h, control line for the selectivity index; series mostly up to 57.5 µM
In short: as §1

JEG-3 = assay: as above; conditions: Gynecologic cancer cell panel viability, ATPlite luminescence, 48 h; series mostly up to 57.5 µM
In short: as §1

OV90 = assay: as above; conditions: Gynecologic cancer cell panel viability, ATPlite luminescence, 48 h; series mostly up to 57.5 µM
In short: as §1

PA-1 = assay: as above; conditions: Gynecologic cancer cell panel viability, ATPlite luminescence, 48 h; series mostly up to 57.5 µM
In short: as §1

SKOV3 = assay: as above; conditions: Gynecologic cancer cell panel viability, ATPlite luminescence, 48 h; series mostly up to 57.5 µM
In short: as §1

Tov-21-G = assay: as above; conditions: Gynecologic cancer cell panel viability, ATPlite luminescence, 48 h; series mostly up to 57.5 µM
In short: as §1

Tov112D = assay: as above; conditions: Gynecologic cancer cell panel viability, ATPlite luminescence, 48 h; series mostly up to 57.5 µM
In short: as §1

Measured: Potency

C=C1CCN([C@H](C)[C@](O)(Cn2cncn2)c2ccc(F)cc2F)CC1
inactive: NIH3T3 | C33A | CAOV3 | CASKI | Es-2 | HeLa | Hek293T | JEG-3 | OV90 | PA-1 | SKOV3 | Tov-21-G | Tov112D

Cc1nnc(-c2ccc(-c3ccc(C(=O)Nc4ccc(O)c(N5CCN(C)CC5)c4)cc3)c(C)c2)o1
inactive: NIH3T3 | C33A | CAOV3 | CASKI | Es-2 | HeLa | Hek293T | JEG-3 | OV90 | PA-1 | SKOV3 | Tov-21-G | Tov112D

COc1ccc(CCN(C)CCCOc2nsc(-c3ccccc3)n2)cc1OC
inactive: NIH3T3 | C33A | CAOV3 | CASKI | Es-2 | HeLa | Hek293T | JEG-3 | OV90 | PA-1 | SKOV3 | Tov-21-G | Tov112D

O=c1[nH]cnc2c([C@@H]3N[C@H](CO)[C@@H](O)[C@H]3O)c[nH]c12
inactive: NIH3T3 | C33A | CAOV3 | CASKI | Es-2 | HeLa | Hek293T | JEG-3 | OV90 | PA-1 | SKOV3 | Tov-21-G | Tov112D

CCCNCCc1ccc(NS(=O)(=O)c2ccc(OC(F)(F)F)cc2)cc1
inactive: NIH3T3 | C33A | CAOV3 | CASKI | Es-2 | HeLa | Hek293T | JEG-3 | OV90 | PA-1 | SKOV3 | Tov-21-G | Tov112D

CN(C)CCOc1cc(NS(=O)(=O)c2c(Cl)cc(C(F)(F)F)cc2Cl)ccc1Cl
inactive: NIH3T3 | C33A | CAOV3 | CASKI | Es-2 | HeLa | Hek293T | JEG-3 | OV90 | PA-1 | SKOV3 | Tov-21-G | Tov112D

CC#CCn1c(N2CCCC(N)C2)nc2c1c(=O)n(Cc1nc(C)c3ccccc3n1)c(=O)n2C (stereo unspecified)
inactive: NIH3T3 | C33A | CAOV3 | CASKI | Es-2 | HeLa | Hek293T | JEG-3 | OV90 | PA-1 | SKOV3 | Tov-21-G | Tov112D

CCC(=O)N1CCOc2c(cc(-c3ccc(OC)c(OC)c3)cc2OC[C@H]2CCCN(C)C2)C1
inactive: NIH3T3 | C33A | CAOV3 | CASKI | Es-2 | HeLa | Hek293T | JEG-3 | OV90 | PA-1 | SKOV3 | Tov-21-G | Tov112D

CC1(C)C2CCC(CO[C@@H]3O[C@H](CO[C@@H]4OC[C@](O)(CO)[C@H]4O)[C@@H](O)[C@H](O)[C@H]3O)C1C2 (stereo partly specified)
inactive: NIH3T3 | C33A | CAOV3 | CASKI | Es-2 | HeLa | Hek293T | JEG-3 | OV90 | PA-1 | SKOV3 | Tov-21-G | Tov112D

CN1CCN(C2=Nc3ccccc3Nc3ccc(OS(=O)(=O)C(F)(F)F)cc32)CC1
inactive: NIH3T3 | C33A | CAOV3 | CASKI | Es-2 | HeLa | Hek293T | JEG-3 | OV90 | PA-1 | SKOV3 | Tov-21-G | Tov112D

CC(=O)OC1C(OC(=O)c2ccccc2)C2C(C)(C)CCC(OC(C)=O)C2(C)C23CCC(C)(C2)C(=O)CC13 (stereo unspecified)
inactive: NIH3T3 | C33A | CAOV3 | CASKI | Es-2 | HeLa | Hek293T | JEG-3 | OV90 | PA-1 | SKOV3 | Tov-21-G | Tov112D

CCc1c(Cl)c(O)c(Cl)c(O)c1C(=O)O[C@H]1[C@H](O)[C@H](OC)[C@H](OC/C2=C\C=C\C[C@H](O)/C(C)=C\[C@H](CC)[C@@H](O[C@@H]3OC(C)(C)[C@@H](OC(=O)C(C)C)[C@H](O)[C@@H]3O)/C(C)=C/C(C)=C/C[C@@H]([C@@H](C)O)OC2=O)O[C@@H]1C
inactive: NIH3T3 | C33A | CAOV3 | CASKI | Es-2 | HeLa | Hek293T | JEG-3 | OV90 | PA-1 | SKOV3 | Tov-21-G | Tov112D

CO[C@H]1O[C@@H]2O[C@@]3(C)CCC4[C@H](C)CCC([C@H]1C)[C@]42OO3 (stereo partly specified)
inactive: NIH3T3 | C33A | CAOV3 | CASKI | Es-2 | HeLa | Hek293T | JEG-3 | OV90 | PA-1 | SKOV3 | Tov-21-G | Tov112D

C=C1CCCC2(C)CCC(C(C)(C)OC3OC(C)C(O)C(O)C3OC(=O)/C(C)=C\C)CC12 (stereo unspecified)
inactive: NIH3T3 | C33A | CAOV3 | CASKI | Es-2 | HeLa | Hek293T | JEG-3 | OV90 | PA-1 | SKOV3 | Tov-21-G | Tov112D

CN1CCc2cc3c(cc2C(=O)Cc2cc4c(cc2C1)OCO4)OCO3
inactive: NIH3T3 | C33A | CAOV3 | CASKI | Es-2 | HeLa | Hek293T | JEG-3 | OV90 | PA-1 | SKOV3 | Tov-21-G | Tov112D

O=C([C@@H](Cc1cccc(C(F)(F)F)c1)NS(=O)(=O)c1cc(F)c2c(c1)CCNC2)N1CCCC1
inactive: NIH3T3 | C33A | CAOV3 | CASKI | Es-2 | HeLa | Hek293T | JEG-3 | OV90 | PA-1 | SKOV3 | Tov-21-G | Tov112D

C=C1CCC2C(C)(C(=O)O)CCCC2(C)C1CCC1=CCOC1=O (stereo unspecified)
inactive: NIH3T3 | C33A | CAOV3 | CASKI | Es-2 | HeLa | Hek293T | JEG-3 | OV90 | PA-1 | SKOV3 | Tov-21-G | Tov112D
